Results on seven sequences are retold here after paper PMC7862700, “An all-to-all approach to the identification of sequence-specific readers for epigenetic DNA modifications on cytosine”.

Test in all cases: DAPPL (digital affinity profiling via proximity ligation, sequencing); 10 mM Tris-HCl pH 7.5, 50 mM NaCl, 1 mM DTT, 4% glycerol, room temperature, 30 min; GST-TFs on glutathione beads, 16-mer random dsDNA library, 0.1% formaldehyde crosslink after washing; high values mean tight binding
Holding throughout (settings): protein: recombinant; tags: N-terminal GST; dsDNA, one strand shown

For experiment [1], the target named is T1, FEV (Homo sapiens, UniProt Q99581 1-238).
T1 sequence: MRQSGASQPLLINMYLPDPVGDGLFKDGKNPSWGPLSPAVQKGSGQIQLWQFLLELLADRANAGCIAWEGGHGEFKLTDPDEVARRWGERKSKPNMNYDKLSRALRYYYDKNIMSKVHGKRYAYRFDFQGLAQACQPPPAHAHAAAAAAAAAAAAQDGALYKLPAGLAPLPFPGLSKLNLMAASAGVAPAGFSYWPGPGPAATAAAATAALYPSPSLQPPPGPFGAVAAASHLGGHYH
A digest of the protocol:
(§1)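 In yeast, human transcription factors were expressed with a GST fusion, then pulled down on glutathione beads and given DNA barcodes. Pooled with a tag-only sample, they were exposed to 200 nmole of a 16-mer random double-stranded DNA library (Tris/NaCl/DTT/glycerol buffer, room temperature, 30 min), washed, crosslinked with 0.1% formaldehyde, proximity-ligated using BsaI/T4 ligase for 1 h at 37 °C, PCR-amplified and read on an Illumina NextSeq500. Each hexamer's frequency of reads for a factor, divided by the matching frequency for the tag-only sample, gives the binding signal.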

Experiment [2] deals with ETV5 (Homo sapiens, UniProt P41161 1-510). A digest of the protocol: as §1
Sequence of ETV5 (P41161 whole entry): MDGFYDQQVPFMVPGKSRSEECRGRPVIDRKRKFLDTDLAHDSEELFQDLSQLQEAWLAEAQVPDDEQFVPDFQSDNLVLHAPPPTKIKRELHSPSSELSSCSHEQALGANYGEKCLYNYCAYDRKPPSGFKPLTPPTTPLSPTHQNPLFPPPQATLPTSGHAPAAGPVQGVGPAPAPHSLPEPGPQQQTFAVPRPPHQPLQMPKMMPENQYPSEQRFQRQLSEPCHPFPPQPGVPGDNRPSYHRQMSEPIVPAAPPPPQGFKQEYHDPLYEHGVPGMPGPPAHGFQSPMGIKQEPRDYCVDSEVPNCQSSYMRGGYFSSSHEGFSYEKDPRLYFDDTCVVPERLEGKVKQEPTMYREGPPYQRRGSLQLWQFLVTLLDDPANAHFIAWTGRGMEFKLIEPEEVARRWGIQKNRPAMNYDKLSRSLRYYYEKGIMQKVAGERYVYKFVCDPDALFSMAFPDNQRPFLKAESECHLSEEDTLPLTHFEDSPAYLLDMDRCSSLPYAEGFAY
Experiment [3] addresses T2, SPIC (Homo sapiens, UniProt Q8N5J4 1-248).
T2 sequence: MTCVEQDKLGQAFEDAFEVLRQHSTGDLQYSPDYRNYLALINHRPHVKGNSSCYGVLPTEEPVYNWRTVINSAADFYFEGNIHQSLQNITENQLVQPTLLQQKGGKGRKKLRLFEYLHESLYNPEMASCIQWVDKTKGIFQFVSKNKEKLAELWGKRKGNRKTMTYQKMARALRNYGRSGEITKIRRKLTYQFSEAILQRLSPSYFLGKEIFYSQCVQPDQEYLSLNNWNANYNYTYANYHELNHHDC
In a few lines:
as §1

Experiment [4] deals with ELF4 (Homo sapiens, UniProt Q99607 1-663). A digest of the protocol:
as §1

The target of experiment [5] is T3, ELK4 (Homo sapiens, UniProt P28324-2 1-405).
T3 sequence: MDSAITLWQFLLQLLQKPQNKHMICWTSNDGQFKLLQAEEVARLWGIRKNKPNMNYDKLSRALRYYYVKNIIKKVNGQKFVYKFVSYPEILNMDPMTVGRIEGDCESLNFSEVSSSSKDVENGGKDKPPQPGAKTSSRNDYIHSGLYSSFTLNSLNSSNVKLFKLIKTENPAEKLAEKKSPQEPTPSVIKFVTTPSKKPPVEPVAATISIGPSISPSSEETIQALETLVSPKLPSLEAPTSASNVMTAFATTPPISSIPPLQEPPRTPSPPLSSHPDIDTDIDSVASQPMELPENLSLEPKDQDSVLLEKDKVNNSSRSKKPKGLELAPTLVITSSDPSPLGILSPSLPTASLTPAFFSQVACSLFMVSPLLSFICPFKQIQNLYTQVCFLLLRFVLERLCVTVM
In a few lines: as §1

Experiment [6] has as its target T4, ETV2 (Homo sapiens, UniProt O00321 1-342).
T4 sequence: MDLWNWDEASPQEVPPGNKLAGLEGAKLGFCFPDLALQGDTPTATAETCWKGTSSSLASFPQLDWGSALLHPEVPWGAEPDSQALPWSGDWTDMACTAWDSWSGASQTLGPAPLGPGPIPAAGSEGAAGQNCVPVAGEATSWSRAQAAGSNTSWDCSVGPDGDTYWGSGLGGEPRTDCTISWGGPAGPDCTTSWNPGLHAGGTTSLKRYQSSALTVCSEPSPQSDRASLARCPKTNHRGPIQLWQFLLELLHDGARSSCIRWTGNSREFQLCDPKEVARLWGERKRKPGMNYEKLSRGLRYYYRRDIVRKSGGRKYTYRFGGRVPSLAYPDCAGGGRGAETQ
In a few lines: as §1

For experiment [7], the target named is T5, ELF3 (Homo sapiens, UniProt P78545 1-371).
T5 sequence: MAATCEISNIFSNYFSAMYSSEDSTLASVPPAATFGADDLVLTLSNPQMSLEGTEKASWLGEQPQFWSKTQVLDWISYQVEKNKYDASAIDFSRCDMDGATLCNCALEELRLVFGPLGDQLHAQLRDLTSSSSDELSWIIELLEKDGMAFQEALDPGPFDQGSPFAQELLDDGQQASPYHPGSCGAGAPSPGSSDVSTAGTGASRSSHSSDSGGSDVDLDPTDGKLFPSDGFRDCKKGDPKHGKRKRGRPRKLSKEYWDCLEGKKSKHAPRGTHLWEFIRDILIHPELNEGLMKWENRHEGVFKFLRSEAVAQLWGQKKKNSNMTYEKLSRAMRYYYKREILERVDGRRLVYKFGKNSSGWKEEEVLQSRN
A digest of the protocol:
as §1

Experiment [8] concerns the target ETV1 (Homo sapiens, UniProt P50549 1-477). A digest of the protocol: as §1

Sequence of ETV1 (P50549 whole entry): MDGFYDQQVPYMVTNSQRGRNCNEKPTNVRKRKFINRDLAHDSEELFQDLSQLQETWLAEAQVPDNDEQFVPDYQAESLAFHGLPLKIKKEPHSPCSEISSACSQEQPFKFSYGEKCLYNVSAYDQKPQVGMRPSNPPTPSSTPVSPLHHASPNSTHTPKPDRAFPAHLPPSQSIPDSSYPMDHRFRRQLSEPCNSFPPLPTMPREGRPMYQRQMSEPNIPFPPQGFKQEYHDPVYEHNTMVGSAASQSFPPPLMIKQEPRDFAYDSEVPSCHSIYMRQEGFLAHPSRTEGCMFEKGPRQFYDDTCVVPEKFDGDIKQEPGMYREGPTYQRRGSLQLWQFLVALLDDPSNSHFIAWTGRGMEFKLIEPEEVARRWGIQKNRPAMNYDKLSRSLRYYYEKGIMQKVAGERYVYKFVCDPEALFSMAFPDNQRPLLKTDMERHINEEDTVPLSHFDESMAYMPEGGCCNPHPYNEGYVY
Sequence of ELF4 (Q99607 whole entry): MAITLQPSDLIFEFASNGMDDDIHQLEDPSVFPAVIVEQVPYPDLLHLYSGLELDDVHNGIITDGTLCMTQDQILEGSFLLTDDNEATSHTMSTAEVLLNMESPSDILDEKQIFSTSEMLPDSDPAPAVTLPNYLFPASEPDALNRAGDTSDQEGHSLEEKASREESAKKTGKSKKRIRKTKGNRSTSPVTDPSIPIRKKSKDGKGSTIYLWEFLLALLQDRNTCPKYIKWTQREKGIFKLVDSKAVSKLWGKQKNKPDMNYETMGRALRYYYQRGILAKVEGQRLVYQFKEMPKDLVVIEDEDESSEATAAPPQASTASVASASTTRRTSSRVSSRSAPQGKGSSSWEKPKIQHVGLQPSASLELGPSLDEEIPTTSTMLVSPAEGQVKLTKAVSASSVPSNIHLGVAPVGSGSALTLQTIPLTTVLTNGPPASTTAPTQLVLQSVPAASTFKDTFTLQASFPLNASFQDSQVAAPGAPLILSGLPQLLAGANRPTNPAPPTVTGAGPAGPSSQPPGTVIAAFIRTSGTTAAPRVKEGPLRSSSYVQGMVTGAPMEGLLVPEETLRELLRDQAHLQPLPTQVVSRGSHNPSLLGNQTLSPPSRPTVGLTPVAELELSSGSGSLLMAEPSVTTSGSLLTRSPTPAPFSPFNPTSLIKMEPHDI

For CGCACT, the binding signal in experiment [1] is 1.32 fold enrichment (6-mer frequency, TF over GST control); in experiment [2] it was 1.28 fold enrichment (6-mer frequency, TF over GST control); in experiment [3], 1.04 fold enrichment (6-mer frequency, TF over GST control); in experiment [4], 1.29 fold enrichment (6-mer frequency, TF over GST control); in experiment [5] it was 1.1 fold enrichment (6-mer frequency, TF over GST control); in experiment [6] it was 1.29 fold enrichment (6-mer frequency, TF over GST control). Further, the binding signal in experiment [7] was 1.26 fold enrichment (6-mer frequency, TF over GST control); in experiment [8] it was 1.23 fold enrichment (6-mer frequency, TF over GST control).
Take CCAAAC: the binding signal in experiment [1] is 1.08 fold enrichment (6-mer frequency, TF over GST control); in experiment [2], 1.07 fold enrichment (6-mer frequency, TF over GST control); in experiment [3], 1.16 fold enrichment (6-mer frequency, TF over GST control); in experiment [4], 1.14 fold enrichment (6-mer frequency, TF over GST control); in experiment [5], 1.15 fold enrichment (6-mer frequency, TF over GST control); in experiment [6], 1.07 fold enrichment (6-mer frequency, TF over GST control). The binding signal in experiment [7] was 1.11 fold enrichment (6-mer frequency, TF over GST control); in experiment [8] it was 1.02 fold enrichment (6-mer frequency, TF over GST control).
Take TGTGCC: the binding signal in experiment [1] is 1.2 fold enrichment (6-mer frequency, TF over GST control); in experiment [2], 1.21 fold enrichment (6-mer frequency, TF over GST control); in experiment [3] it was 1.12 fold enrichment (6-mer frequency, TF over GST control); in experiment [4], 1.17 fold enrichment (6-mer frequency, TF over GST control); in experiment [5], 1.32 fold enrichment (6-mer frequency, TF over GST control); in experiment [6] it was 1.23 fold enrichment (6-mer frequency, TF over GST control). For the same sequence, the binding signal in experiment [7] was 1.03 fold enrichment (6-mer frequency, TF over GST control); in experiment [8], 1.05 fold enrichment (6-mer frequency, TF over GST control).
For the sequence CGTCAC, the binding signal in experiment [1] is 1.26 fold enrichment (6-mer frequency, TF over GST control); in experiment [2] it was 1.24 fold enrichment (6-mer frequency, TF over GST control); in experiment [3] it was 1.18 fold enrichment (6-mer frequency, TF over GST control); in experiment [4] it was 1.31 fold enrichment (6-mer frequency, TF over GST control); in experiment [5], 1.24 fold enrichment (6-mer frequency, TF over GST control); in experiment [6], 1.12 fold enrichment (6-mer frequency, TF over GST control). The binding signal in experiment [7] is 1.21 fold enrichment (6-mer frequency, TF over GST control); in experiment [8], 1.2 fold enrichment (6-mer frequency, TF over GST control).
TCGCCG: the binding signal in experiment [1] was 1.26 fold enrichment (6-mer frequency, TF over GST control); in experiment [2], 1.03 fold enrichment (6-mer frequency, TF over GST control); in experiment [3] it was 1.09 fold enrichment (6-mer frequency, TF over GST control); in experiment [4], 1.21 fold enrichment (6-mer frequency, TF over GST control); in experiment [5], 1.3 fold enrichment (6-mer frequency, TF over GST control); in experiment [6], 1.2 fold enrichment (6-mer frequency, TF over GST control). The binding signal in experiment [7] was 1.21 fold enrichment (6-mer frequency, TF over GST control); in experiment [8], 1.37 fold enrichment (6-mer frequency, TF over GST control).
In the case of ACACCC, the binding signal in experiment [1] was 1.08 fold enrichment (6-mer frequency, TF over GST control); in experiment [2], 1.08 fold enrichment (6-mer frequency, TF over GST control); in experiment [3] it was 1.19 fold enrichment (6-mer frequency, TF over GST control); in experiment [4] it was 1.07 fold enrichment (6-mer frequency, TF over GST control); in experiment [5], 1.05 fold enrichment (6-mer frequency, TF over GST control); in experiment [6], 1.07 fold enrichment (6-mer frequency, TF over GST control). The binding signal in experiment [7] was 1.01 fold enrichment (6-mer frequency, TF over GST control); in experiment [8] it was 1.14 fold enrichment (6-mer frequency, TF over GST control).
On to CACACG, for which the binding signal in experiment [1] was 1.14 fold enrichment (6-mer frequency, TF over GST control); in experiment [2], 1.11 fold enrichment (6-mer frequency, TF over GST control); in experiment [3] it was 1.15 fold enrichment (6-mer frequency, TF over GST control); in experiment [4], 1.18 fold enrichment (6-mer frequency, TF over GST control); in experiment [5] it was 1.17 fold enrichment (6-mer frequency, TF over GST control); in experiment [6] it was 1.24 fold enrichment (6-mer frequency, TF over GST control). Further, the binding signal is 1.07 fold enrichment (6-mer frequency, TF over GST control) in experiment [7] and 1.16 fold enrichment (6-mer frequency, TF over GST control) in experiment [8].
